Measured values: PubChem BioAssay AID1259374 (The Scripps Research Institute Molecular Screening Center, 2018)
Hit rate of the full screen: of about 650,000 compounds, about 5,900 (0.91%) were called active. The sample holds actives, similar compounds and a random draw of the others, so the mix is not that of the screen. Unmarked numbers belong to inactive results. Rule as the data show it: active = inhibition above about 50%; inactive = the rest.

These molecules were tested against Microphthalmia-associated transcription factor (Homo sapiens) (UniProt O75030) (assay: MITF inhibitors, primary screen, biochemical, AlphaScreen, human (AID 1259374;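 also: 0% = vehicle wells with protein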)). Settings: AlphaScreen MITF homodimerization, bead proximity signal; at 2.6 µM; hits give high values.
Chain of Microphthalmia-associated transcription factor (Homo sapiens) (O75030 whole entry, looked up): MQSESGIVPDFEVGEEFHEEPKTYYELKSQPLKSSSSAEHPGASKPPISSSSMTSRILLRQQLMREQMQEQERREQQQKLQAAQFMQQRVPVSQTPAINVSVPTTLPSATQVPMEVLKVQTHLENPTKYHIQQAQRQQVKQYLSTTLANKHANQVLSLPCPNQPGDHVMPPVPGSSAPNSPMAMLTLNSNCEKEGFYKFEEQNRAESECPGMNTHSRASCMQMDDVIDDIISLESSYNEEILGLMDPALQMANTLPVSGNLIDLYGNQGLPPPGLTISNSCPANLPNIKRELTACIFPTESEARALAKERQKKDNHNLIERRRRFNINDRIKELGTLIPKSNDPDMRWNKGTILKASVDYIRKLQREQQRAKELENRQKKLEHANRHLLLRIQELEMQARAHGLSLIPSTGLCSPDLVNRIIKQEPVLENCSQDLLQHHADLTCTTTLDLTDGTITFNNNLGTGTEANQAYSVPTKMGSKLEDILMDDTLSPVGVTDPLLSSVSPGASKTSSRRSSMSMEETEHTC

SMILES | inhibition
COc1ccc(CNC(=O)CC(C)C)cc1 | 4.41%
COc1cccc(C(=O)N2CCN(Cc3cc(OC)c(OC)cc3OC)CC2)c1 | 63.4% (active)
CC(C)N1CCN(C(=O)CC2(c3ccccc3)CC(=O)N(CCc3ccccn3)C2=O)CC1 (stereo unspecified) | 18.7%
COc1ccc(C(=O)N2CCN(Cc3cccc(OC)c3OC)CC2)cc1OC | 44.2%
CCOCCOC(=O)C1=C(C)NC(=O)NC1c1ccccc1 (stereo unspecified) | 2.55%
c1ccc2cc(OCCOCCN3CCOCC3)ccc2c1 | 12.8%
COc1ccc(OC)c(CN2CCN(Cc3ccccc3OC)CC2)c1 | 65.1% (active)
CCN1C(=O)/C(=C\c2ccc(O)cc2)C(=O)NC1=S | 3.62%
Cc1ccc(NC(=O)Nc2nnc(CC(=O)Nc3ccccc3C)s2)cc1C | 17.1%
c1ccc(-c2ccc(OCCCNCCN3CCOCC3)cc2)cc1 | -7.58%
CC1CN(CCOc2ccccc2[N+](=O)[O-])CC(C)O1 (stereo unspecified) | 50.7% (active)
COc1ccc2c(c1)CC(C(=O)Nc1ccc(-c3cn[nH]c3)cc1OCCN(C)C)CO2 (stereo unspecified) | 3.86%
O=C(Oc1ccc2sc(=O)oc2c1)c1cccc(C(F)(F)F)c1 | -7.72%
CCCCc1ccc(Nc2nc3ccccc3nc2NS(=O)(=O)c2ccc(Cl)cc2)cc1 | 1.24%
CCN1CCN(CC(=O)c2cc(OC)c(OC)c(OC)c2)CC1 | 6.5%
CCCCCNC(=O)COc1ccccc1C#N | -3.44%
COc1cc(C2N=C(c3ccccc3)C(C)(C)N2O)ccc1O (stereo unspecified) | 2.87%
NS(=O)(=O)c1cccc(NC(=O)COc2ncnc3sc(-c4ccccc4)cc23)c1 | 51.8% (active)
Cc1ccc(-c2c(C(=O)O)nnn2-c2nonc2N)cc1 | 3.35%
CCOc1ccc(-c2cc(N)n(S(=O)(=O)c3ccc(C)cc3)n2)cc1 | -6.9%
CCC(C)C(=O)NCc1nnc2n1CCN(Cc1cccnc1)CC2 (stereo unspecified) | 0.14%
O=CN1CCN(Cc2ccccc2Cl)CC1 | 3.26%
Brc1cccc(CN2CCN(Cc3cccnc3)CC2)c1 | 77.7% (active)
Clc1cccc(N2CCN(Cc3cccnc3)CC2)c1 | 49.8%

SMILES | inhibition
COc1ccc(C(=O)Nc2nc(C)c(C)s2)c(OC)c1 | 20.7%
CCOC(=O)c1ccc(NC(=O)CCc2c(C)nc3nc(CN)nn3c2C)cc1 | 6.45%
O=C(O)CCC(C(=O)O)N1C(=O)/C(=C\c2ccco2)SC1=S (stereo unspecified) | 62.6% (active)
O=C(Nc1cccc(-c2nc3cccnc3s2)c1)C(F)(F)F | -3.61%
CC(C)(C)n1nnnc1C(c1ccc2ncccc2c1)N1CCSCC1 (stereo unspecified) | 65.2% (active)
COc1ccccc1/C=C1\SC(=S)N(CCC(=O)Nc2nc(C)cs2)C1=O | 13.4%
CC1CCCC(N2CCN(Cc3ccccc3Cl)CC2)C1 (stereo unspecified) | 63.2% (active)
CCc1ccc(NC(=O)CS(=O)CC(=O)N2CCN(c3ccccc3F)CC2)cc1 (stereo unspecified) | -10.3%
Cc1ccc(NC(=O)CNCCCSc2ccccc2)cc1C | 75.4% (active)
CCCNC(=O)Cc1ccc(-n2c(=O)c3ccccc3n(CC(=O)NC3CCCCC3)c2=O)cc1 | -13.8%
CSc1ccc(CN2CCN(Cc3cccc(Oc4ccccc4)c3)CC2)cc1 | 52% (active)
O=C(Cc1cccc(Cl)c1)NCc1ccccc1 | -1.38%
O=C(CNCc1cccnc1)Nc1ccc(C(=O)N2CCCCC2)cc1 | 93.3% (active)
CC(c1ccccn1)N(CCN(C)C)C(=S)Nc1ccccc1F (stereo unspecified) | 58% (active)
CCOC(=O)C(CCOc1cccc(CC)c1)C(=O)OCC | -23.7%
O=C(O)C1Nc2ccc(Cl)cc2C2C=CCC12 (stereo unspecified) | 77% (active)
O=C1N[C@H](CO)C(=O)N2CCN(Cc3cccc(F)c3)C[C@H]12 | 10.2%
c1ccc2c(-c3nc(Nc4ccc(N5CCOCC5)cc4)c4ncn(C5CCCCC5)c4n3)csc2c1 | 1.65%
CCNc1nc(NCC)nc(C(=O)O)n1 | 55.1% (active)
COc1cc(CN2CCN(Cc3cc(OC)c(OC)cc3OC)CC2)cc(OC)c1 | 75.9% (active)
O=C(Nc1ccc(F)cc1F)c1cc([N+](=O)[O-])ccc1Cl | -3.07%
COCCn1nnnc1C(c1ccc(F)cc1)N1CCN(c2ccccc2OC)CC1 (stereo unspecified) | -3.53%
O=C1NC(=S)N(c2ccccc2)C(=O)/C1=C/c1ccc(I)o1 | 59.5% (active)
Cc1nc2sccn2c1CN1CCC(C2(Cc3ccccc3)NC(=O)NC2=O)CC1 (stereo unspecified) | -18.4%

SMILES | inhibition
COc1ccc(NC2c3cccc4cccc(c34)C2NS(=O)(=O)c2ccccc2)cc1 (stereo unspecified) | 23.3%
N#C/C(=C/c1ccc(S(=O)(=O)c2ccc(Cl)cc2)cc1)c1nc2ccccc2[nH]1 | -16.9%
COC(=O)c1ccc(C2C(C(=O)OCCOc3ccccc3)=C(C)NC3=C2C(=O)CCC3)cc1 (stereo unspecified) | 0.05%
Cc1cccc(CN2CCN(C3CCCCC3)CC2)c1 | 33.7%
COCCCN1C(=O)c2cccc3cccc(c23)C1=O | 1.36%
COc1cccc(N2C(=O)CC(N3CCN(C)CC3)C2=O)c1 (stereo unspecified) | 5.95%
CCC(C)NCCOCCOc1c(OC)cccc1OC (stereo unspecified) | 17.3%
CCOc1ccc(CN2CCN(Cc3cc(OC)ccc3O)CC2)cc1 | 20.6%
O=c1c2ccccc2nc(/C=C\c2ccc(F)c(F)c2)n1-c1ccc(Cl)cc1[N+](=O)[O-] | 1.53%
COCCNCC(=O)Nc1cccc(C)c1C | -3.31%
Cc1nc2ccccc2n1CCc1noc(COc2ccccc2)n1 | 9.51%
Cc1ccc(-c2noc(CN(C(C)C)S(=O)(=O)c3ccc(F)cc3)n2)cc1 | -1.65%
N#Cc1c(/N=C/c2ccccc2OCC(=O)O)sc2c1CCCC2 | 2%
CC1CCC(C(C)C)C(OC(=O)COC(=O)c2cnccn2)C1 (stereo unspecified) | 2.66%
CC(=O)Oc1cccc(N2C(=O)c3cccnc3C2=O)c1 | 38.1%
COCCNc1cc(-c2ccc(F)cc2)nc(C)n1 | 14.6%
COc1cc(/C=N/n2c(-c3ccncc3)n[nH]c2=S)cc(OC)c1OC(C)=O | 6.48%
O=S(=O)(c1ccc(Cl)cc1)N1CCc2ccccc2C1 | 10.1%
CCCOc1cccc(C(=O)Nc2ccc3oc(-c4cccc5c(Br)cccc45)nc3c2)c1 | 3.22%
CC(C)CC(=O)N1CCc2ccccc21 | 5.19%
O=S(=O)(c1ccc(F)cc1)N1CCN(Cc2ccccc2C(F)(F)F)CC1 | 59.6% (active)
COc1ccccc1N(C(C)=O)C1C=CS(=O)(=O)C1 (stereo unspecified) | 1.71%
N#C/C(=C\c1ccc(-c2ccc(F)cc2)o1)C(=O)O | 9.25%
N#Cc1cc2cc3c(cc2nc1SCC(=O)Nc1nccs1)OCO3 | 5.9%

SMILES | inhibition
COc1ccc(NC(=O)c2cc3n(n2)C(C(F)(F)F)CC(c2ccc(OC)c(OC)c2)N3)cc1OC (stereo unspecified) | 63.8% (active)
Cc1cc(-c2ccc(S(=O)(=O)NC3CCC(C)CC3)cc2)on1 (stereo unspecified) | 4.94%
S=c1[nH]nc(COc2cccc(Br)c2)n1-c1ccccc1 | 4.84%
Cc1nn(C)c(C)c1NC(=O)Cn1nc2n(Cc3ccc(F)cc3)c3ccccc3n2c1=O | 12.6%
CCOC(=O)N1CCC(N(CCOC)C(=S)Nc2ccccc2F)CC1 | -9.05%
COCCOC(=O)c1sc(=S)n(CCOC)c1N | -3.44%
CC(C)(CO)NC(=O)CCC1(Cc2ccc3ccccc3c2)CCC(=O)N1 (stereo unspecified) | 5.16%
COC(=O)C(C)CN1CCN(Cc2ccc3c(c2)OCO3)CC1 (stereo unspecified) | 78.9% (active)
CCC1(CC)Cc2ccccc2C(c2c(C)[nH]n(-c3ccccc3)c2=O)=N1 | 23.6%
COc1cc(OC)c(OC)cc1CN1CCN(Cc2ccc(F)cc2)CC1 | 64% (active)
NC(=O)CCn1cc(/C=C2\Cc3ccccc3C2=O)c2ccccc21 | -5.7%
O=C(NCc1ccc(Cl)cc1)C1CCN(c2nnnn2-c2ccccc2)CC1 | 5.24%
COc1ccccc1C1CN(Cc2ccc(NC(C)=O)s2)Cc2ccccc2O1 (stereo unspecified) | 1.08%
Cn1ccnc1SCc1cc(=O)c(OC(=O)c2ccccc2I)co1 | -3.29%
COc1cc(N2CCOCC2)ccc1Nc1cc(Nc2ccccc2C(N)=O)ccn1 | 21.1%
CNC(=O)COC(=O)/C=C/c1ccc(C)o1 | 18.9%
Cc1ccc(C(=O)NNC(=O)C2Cc3ccccc3CN2C(=O)c2ccco2)cc1 (stereo unspecified) | 3.81%
Cc1cc(C(F)(F)F)nn1CC(=O)Nc1ccc(I)c(Cl)c1 | 6.94%
Cc1ccc(C2=NN3C(=N)/C(=C/c4ccc(-c5ccc(C(=O)O)cc5)o4)C(=O)N=C3S2)cc1 | 3.4%
O=C(CCN1C(=O)C2C3C=CC(C3)C2C1=O)Nc1ncc(S(=O)(=O)c2ccc([N+](=O)[O-])cc2)s1 (stereo unspecified) | 2.57%
O=C(O)C1C2C=CC(O2)C1C(=O)Nc1nccs1 (stereo unspecified) | 81.7% (active)
CC(Oc1cccc(Cl)c1)C(=O)Nc1ccccc1C(=O)N1CCN(Cc2ccccc2)CC1 (stereo unspecified) | 4.29%
O=C1NC(c2cccs2)C(C(=O)c2cccnc2)C(O)(C(F)(F)F)N1 (stereo unspecified) | -3.66%
Cc1ccc(NC(=O)CC[C@H]2CN(Cc3ccncc3)CC[C@H]2N2CCOCC2)cc1 | -7.04%
